Source: PubChem BioAssay
HIF-2a inh = inhibitors of HIF-2a; 786-0 RCC cells HIF-2a reporter, luciferase luminescence, overnight; inhibition, % at 18.8 µM; 360,000 tested, 0.72% active; AID 624352;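 active = inhibition of the luminescence signal of 40% or more relative to plate controls, in a single-dose primary screen at 18.75 µM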
Peg3 prom inh-1 = Peg3 promoter activity inhibition | inhibition, % at 20 µM | 360,000 tested, 1.7% active | AID 588405 | HeLa PEG-Prom luciferase reporter, luminescence, overnight;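 active = inhibition of at least 50% at 20 µM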
CF NFkB block = blocks PAF-induced NF-kB reporter in cystic fibrosis cells. KKLEB NF-kB-GFP reporter, GFP fluorescence overnight. inhibition, % at 5 µM. 360,000 tested, 0.86% active;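 active = at least 50% inhibition at 5 µM, scaled per plate between neutral and stimulator controls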;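 note: PAF is a Pseudomonas aeruginosa culture filtrate used as stimulus; plate controls were PAF-stimulated DMSO wells for no effect and unstimulated DMSO wells for full effect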
Shn3 inh set2 = inhibitors of Schnurri-3 3'UTR reporter in osteoblasts. inhibition, % at 12.5 µM. 360,000 tested, 0.52% active. Clone20 osteoblast Shn3 3'UTR firefly luciferase, 24 h;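 active = mean inhibition of at least 75% with every replicate also reaching 75%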;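 note: 0% = median of neutral control wells and 100% = pilot-screen positive control compound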
KKLEB cytotox = reduces viability of KKLEB cystic fibrosis airway cells. KKLEB CF airway cells viability, ATPlite luminescence, overnight; active compounds read low; cells stimulated with P. aeruginosa culture filtrate. activity change (cytotoxicity), % at 5 µM. 360,000 tested, 0.36% active;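 active = corrected activity change at or below -50% at 5 µM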
Peg3 prom inh-2 = Peg3 promoter inhibition confirmation. inhibition, % at 20 µM. AID 602417. HeLa PEG-Prom luciferase reporter, luminescence, overnight. shares compounds with Peg3 prom inh-1. 1,300 tested, 84% active;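 active = at 20 µM dose, 40% or more inhibition averaged across four replicates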
The depositor's hits bear a star; · = not tested or not shown; ! = not active in a repeat. An excerpt weighted towards active compounds, which were near 2.6% of everything screened.

SMILES	HIF-2a inh	Peg3 prom inh-1	CF NFkB block	Shn3 inh set2	KKLEB cytotox	Peg3 prom inh-2
O=C(NC(c1ccc(Cl)cc1)c1cnccn1)C1CCN(CCOc2ccc(F)cc2)CC1 (stereo unspecified)	10	-3	16	-3	-6	·
CN(C)c1ccc(C(=O)OCc2ccccc2)cc1	-229	-188	-3	-41	-11	·
COc1ccc(-c2cc(C(=O)N3CCN(c4ncccn4)CC3)c3ccccc3n2)c(OC)c1	9	53*	-17	12	-26	45*
Nc1c(C(=O)Nc2cccc(C(=O)O)c2)sc2nc3c(cc12)CCCC3	77*	69*	13	32	-17	55*
CC1CCCC(NC(=O)C2CCN(S(=O)(=O)N3CCCCCC3)CC2)C1C (stereo unspecified)	15	8	-1	24	5	·
COC(=O)c1cnc(SCc2ccc(C)cc2)n1C	-174	-129	11	-47	4	·
NC(Cc1ccc(F)cc1)c1csc(Nc2cc(Oc3ccccc3)ncn2)n1 (stereo unspecified)	6	79*	-7	-23	-12	83*
Cc1nc(-c2ccc(F)cc2)c(CC(=O)N(C)CC(=O)Nc2ccc(Cl)c(C(F)(F)F)c2)s1	8	58*	19	15	-26	56*
CCOC(=O)c1cccc(NC(=O)CSc2nncn2-c2ccccn2)c1	-8	0	-14	-5	9	·
Cn1cnc([N+](=O)[O-])c1Sc1nc(N)nc2c1ncn2C1OC(CO)C(O)C1O (stereo unspecified)	21	61*	10	23	1	64*
Cc1[nH]n(-c2nc(-c3ccc(Cl)cc3)cs2)c(=O)c1N=Nc1ccc(O)cc1	-104	54*	17	90*	-3	-42
CCOC(=O)c1cccc(C(=O)Nc2nc3ccc(OC)cc3s2)n1	-198	-133	-19	-37	-55*	·
Cc1cc2[nH]c(=O)c(=O)[nH]c2cc1S(=O)(=O)NCc1ccccc1	3	3	2	8	-10	·
Cc1sc2ncnc(N/N=C/c3ccc(O)cc3)c2c1C	-126	-102	-5	-10	13	·
O/N=C(\c1ccc(Cl)cc1Cl)c1ncc(C(F)(F)F)cc1Cl	16	57*	2	51	6	47*
COCCn1c(-c2ccc(-c3ccc([N+](=O)[O-])cc3Br)o2)nc2c1c(=O)[nH]c(=O)n2CC(C)C	18	52*	19	11	-6	30
Cc1nc(N2CCN(c3ccccc3O)CC2)c2c(-c3ccccc3)csc2n1	12	66*	45	21	26	66*
O=C1OCCC1Sc1nnc(-c2ccco2)o1 (stereo unspecified)	27	4	-2	·	7	·
COc1ccccc1C(=O)Nc1nc2ccccc2[nH]1	93*	98*	-6	91*	-74*	92*
CCOC(=O)c1ccc2ncc(C(=O)OCC)c(NCCN3CCOCC3)c2c1	14	10	-10	-2	1	·
CN(C)c1cccc(C(=O)OCC(=O)NC2CCCC2)c1	-22	-9	-27	3	-3	·
Cc1cc(C2=NNC(=NC3CC3)SC2)c(C)n1Cc1ccco1	80*	86*	22	38	-12	90*
COc1ccc(C(=O)c2sc(Nc3cccc(OC)c3)c(C(=O)Nc3cccc(C)c3C)c2N)cc1	7	97*	27	69	-35	34
Nc1ncn([C@@H]2O[C@H](CO)[C@@H](O)[C@H]2O)c(=O)n1	-85	72*	40	-7	-14	50*
O=C(Nc1ccc(-c2nc3ccccc3o2)cc1)c1ccc(N2CCOCC2)c([N+](=O)[O-])c1	-82	51*	52*	91*	-51*	48*
SMILES	HIF-2a inh	Peg3 prom inh-1	CF NFkB block	Shn3 inh set2	KKLEB cytotox	Peg3 prom inh-2
CCC(=O)NC(c1cc(Cl)c2cccnc2c1O)C1CC1 (stereo unspecified)	15	36	2	78	-10	·
CCC(=C(c1ccccc1)c1ccc(OCCN(C)C)cc1)c1ccccc1	2	7	-11	15	-5	·
Cc1cccc(-n2cc(-c3ccccc3)c3c(N4CCOCC4)ncnc32)c1	27	69*	94*	25	-92*	82*
O=C(Nc1ccccc1N1CCOCC1)c1cc(-c2ccncc2)nc2ccccc12	1	63*	1	14	-13	57*
O=C1NC(Cc2ccc(O)cc2)c2nc3ccc(F)cc3c(=O)n2-c2cc3ccccc3cc21 (stereo unspecified)	-29	54*	-3	13	-17	60*
O=C(COc1ccccc1)N[C@@H]1c2ccccc2CC[C@@H]1O	13	0	8	-13	-14	·
CC1CCCCC1NC(=O)CCn1ccc2cc(S(=O)(=O)N3CCCC3)ccc21 (stereo unspecified)	7	13	-2	3	0	·
COC(=O)C1=C(C)N(Cc2ccccc2)C(=NCc2cccc(Cl)c2)N[C@H]1c1ccccc1	-1	101*	42	1	-25	98*
COc1ccc(C(C#N)=C2C=C(Cl)C(=NO)C=C2Cl)cc1	-126	-15	68*	-7	4	·
CC1(C(=O)NS(C)(=O)=O)CCN1C(=O)C/C=C/c1ccccc1 (stereo unspecified)	7	5	5	-24	-7	·
Cc1ccc(C(=O)c2nccn2C)cc1C	-80	-69	-10	-5	3	·
CCOc1cccc(/C=N/NC(=S)Nc2cc(S(=O)(=O)N3CCOCC3)ccc2N2CCOCC2)c1O	19	53*	15	82	-6	57*
CCN1C(=O)[C@@H]2[C@@H]3CN(S(=O)(=O)c4ccc(C)cc4)[C@@H](c4ccccc4Cl)[C@@H]3C(=O)C[C@@H]2C1=O	0	6	-8	-10	0	·
CN(C)C(CNC(=O)c1cc(-c2ccco2)nc2ccccc12)c1ccccc1 (stereo unspecified)	9	11	-10	-26	-8	·
CCN(CC)CCOc1ccc(/C(=C(/Cl)c2ccccc2)c2ccccc2)cc1	-7	102*!	39	9	3	96*
Cc1cc(C)cc(NC(=O)Cn2c(=O)oc3cc(S(=O)(=O)N4CCC(C)CC4)ccc32)c1	11	68*	19	29	3	44*
CCc1ccn2cc(-c3ccc4c(c3)OCO4)nc2c1	60*	84*	-16	81	-76*	72*
CCc1ccc(CN2CCCC(C(=O)Nc3ccccc3-c3ccc(OC)cc3)C2)o1 (stereo unspecified)	15	13	0	15	12	·
Cc1ccc(C)c(OCC(O)CN2CCC(CN3C(=O)c4cccc5cccc(c45)C3=O)CC2)c1 (stereo unspecified)	8	99*	7	69	-18	97*
